High-throughput results: PubChem, National Center for Advancing Translational Sciences (NCATS)
DRD3 agonist = activates the human D3 dopamine receptor; P35462; D3R DiscoveRx beta-arrestin cells, luminescence, 90 min; max activation, %; actives 0.58% (n = 410,000); AID 652048; in the data active = max activation above about 30%; note: 0% is about no effect
Target sequence (P35462 whole entry, looked up): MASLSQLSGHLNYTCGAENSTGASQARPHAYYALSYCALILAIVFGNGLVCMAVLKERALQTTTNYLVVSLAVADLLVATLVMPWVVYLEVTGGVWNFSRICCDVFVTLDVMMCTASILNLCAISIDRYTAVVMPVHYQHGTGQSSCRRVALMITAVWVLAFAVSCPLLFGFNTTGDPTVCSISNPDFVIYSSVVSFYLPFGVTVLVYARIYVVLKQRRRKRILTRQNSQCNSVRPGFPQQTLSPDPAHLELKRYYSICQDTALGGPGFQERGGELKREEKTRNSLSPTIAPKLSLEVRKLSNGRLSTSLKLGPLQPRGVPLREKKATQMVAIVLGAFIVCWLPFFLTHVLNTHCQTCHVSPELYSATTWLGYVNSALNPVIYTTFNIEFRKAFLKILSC
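Cells at 1500/well, incubated overnight, then treated with pinned compounds (dopamine as control) for 90 min at 37 degrees C. DiscoveRx reagent added for 30 - 60 minutes at room temperature; luminescence read.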
D1 antagonist = human D1 dopamine receptor antagonism; HEK293 TREx D1 cells, calcium flux, dopamine EC80; active compounds read low; activity change, negative = inhibition, % at 10 µM; actives 3.2% (n = 360,000); AID 504652; in the data active = activity change below about -30%; note: % is set by controls: 0 for no effect and ±100 for the full control effect
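Inducible Hek293 Trex D1 cells (tetracycline, overnight, 30 C). Calcium dye 30–90 min RT. Antagonist mode: EC80 dopamine added after 180 s compound read.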
D1 ag = activates the human D1 dopamine receptor | P21728 | HEK293 T-REx D1 cells, calcium flux, agonist mode | activation, % at 2 µM | actives 1% (n = 360,000); in the data active = activation above about 30%; note: 0% is about no effect
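Inducible HEK293 T-REx D1 cells, force-coupled to calcium signalling, were plated at 4000 cells/well with tetracycline and held overnight at 30 C. After no-wash calcium dye loading, compound-evoked calcium rise over 180 s flagged agonists.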
D1 PAM = potentiators of human D1 dopamine receptor; P21728; HEK293 TREx D1 cells, calcium flux, dopamine EC20 potentiation; potentiation, % at 10 µM; actives 0.036% (n = 360,000); AID 504651; in the data active = potentiation above about 30%; note: 0% is about no effect
D3 antag = blocks the human D3 dopamine receptor; P35462; D3R cells, DiscoveRx beta-arrestin luminescence, antagonist mode; active compounds read low; max response, negative = inhibition, %; actives 2.5% (n = 360,000); in the data active = max response below about -50%; note: % is set by controls: 0 for no effect and ±100 for the full control effect
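Cells plated overnight at 1500 cells/well, then exposed to library compounds with dopamine controls for 90 minutes at 37 degrees C. DiscoveRx reagent added for 30–60 minutes at room temperature; luminescence read, quantitative HTS format.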
An asterisk follows results filed as active; ? = inconclusive; . = no result shown. Most compounds without a hit are left out; they make up all but 6% or so of the library.

SMILES	DRD3 agonist	D1 antagonist	D1 ag	D1 PAM	D3 antag
COC(=O)CNC(=O)CSc1nnc(-c2ccc(OC)cc2)n1CC(C)C	7	-34*	-1	4	12
CCOc1ccc(NC(=O)CN(c2ccc(C)cc2)S(=O)(=O)c2cccs2)cc1	1	0	-1	1	.
COC(=O)CCCCCn1c(-c2ccccc2)cn2c3c(=O)n(C)c(=O)n(C)c3nc12	-12	11	0	2	.
CCC(C)NC(=O)c1sc2nc(C)c(C(=O)Nc3ccc(C)cc3C)c(-c3ccccc3Cl)c2c1N (centres undefined)	5	-7	2	0	.
COc1ccc(NC(=O)CCCn2nc(C)c3c(C)n(-c4ccccc4)nc3c2=O)cc1OC	-1	-53*	0	-2	-5
Cc1cccc(CC(C)NC(=O)c2cc(COc3ccc(C)c(C)c3)on2)n1 (centres undefined)	-13	-24	2	2	?
Cc1cc2c(s1)c1cnn(Cc3cccc4cccnc34)c(=O)c1n2C	.	-1	1	7	.
CN(C)c1nc(SCC#N)nc(N(C)C)n1	-1	-74*	0	-8	16
Cc1ccc(S(=O)(=O)N(C)CCCC(=O)Nc2ccncc2)cc1	-2	-35*	22	.	1
COc1ccc(-c2ccc(-c3cc(=O)oc4cc(OC)c(OC)c(OC)c34)cc2)cc1OC	34*	.	.	.	3
CCOC(=O)C[C@H]1c2ccccc2S(=O)(=O)N1C1CC1	0	.	.	.	0
N#Cc1cc(C(=O)c2cc(F)ccc2O)cn(-c2nccs2)c1=O	-8	7	306*	-7	0
C/C(N)=C(/C#N)C(=O)COC(=O)c1ccc(O)cc1	-13	-3	1	-2	7
NS(=O)(=O)c1ccc(NC(=O)COC(=O)c2ccc([N+](=O)[O-])s2)cc1	-6	-1	1	-4	-5
CCC(C)NCCCCOc1cc(C)cc(C(C)C)c1 (centres undefined)	-12	15	18	3	0
COc1ccccc1N1CCN(CCN2C(=O)C3CCCN3C2=O)CC1 (centres undefined)	-34	6	2	-11	-59*
COCCNC(=O)C1(C)CCCN(C(=O)c2ccc(-c3ccccc3)cc2)C1 (centres undefined)	5	.	.	.	1
COc1ccc(Oc2ccc(N/C=C3/CCCC3=O)cc2)cc1	11	-31*	2	-10	20
CN1CCN(S(=O)(=O)c2ccc(NCc3ccc4c(c3)OCO4)nc2)CC1	-2	-33*	0	-5	-2
COc1cc(OC)c(NS(=O)(=O)c2ccc3c(c2)NC(=O)CCS3)cc1Cl	4	-38*	15	2	.
O=C(Nc1cccnc1)c1cc(-c2cccnc2)nc2ccc(Br)cc12	55*	-3	0	-7	25
CCc1ccc(/C=C/C(=O)c2ccc(S(=O)(=O)N(C)C)cc2)cc1	2	-62*	50*	0	10
O=C(c1ccccc1)N1CCN(CC(O)COCC2CC=CCC2)CC1 (centres undefined)	-3	5	1	2	?
COc1ccc(-c2cc(C(=O)N/N=C(\C)c3cccnc3)c3ccccc3n2)cc1	-39	-58*	0	-3	?
CN(c1cccc(Cl)c1)S(=O)(=O)c1cccc(C(=O)NN2CCOCC2)c1	-3	-37*	5	.	0
SMILES	DRD3 agonist	D1 antagonist	D1 ag	D1 PAM	D3 antag
COc1ccc(NS(=O)(=O)c2ccc(NC(=S)NC(=O)C(C)C)cc2)cc1	6	20	23	-4	9
O=C(c1cc(-c2ccccn2)nc2c(Cl)cccc12)N1CCN(C(=O)C2CCCO2)CC1 (centres undefined)	1	-15	1	-4	-51*
COc1c(C(=O)Nc2ccc(Cc3ccncc3)cc2)ccc2ccccc12	34*	-17	9	-11	11
CNc1cccc(-c2ccccc2CO)n1	-10	.	.	.	?
COc1ccc(NC(=O)N(O)C2(C#N)CCCCC2)cc1	7	.	.	.	-23
COc1ccc(OC)c(S(=O)(=O)ON2C(=O)c3ccccc3C2=O)c1	-20	-8	6	0	-97*
O=C(NC(c1cccnc1)C(F)(F)F)c1cc(COc2ccc3c(c2)CCCC3)on1 (centres undefined)	8	-18	16	11	35
